Assay results: the supplement of paper PMC4466140

B1: unnamed (peptide)
chain: NMLSRPRLAKLPSIR
B2: unnamed (peptide)
chain: NLPKRKPPKLQGPFS
B3: unnamed (peptide)
chain: FSRRQSMDIPSKNRN
B4: unnamed (peptide)
chain: YVRRRPRVRLEPLLS

What follows are binders tested against SpBzz1-D2 (assay: SPOT peptide array binding signal intensity (averaged, normalized) (arbitrary units (background-subtracted, floor 0; scale differs between SH3 domains)); higher = stronger binding of the SH3 domain to the peptide).
In short: (§1)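 SH3 domains from four yeast species were expressed as GST fusions in E. coli BL21(DE3) and purified on glutathione Sepharose. Each was incubated at 10 μg/ml overnight at 4°C in TBS-based blocking buffer on cellulose membranes bearing synthetic 15-mer peptides, in which serines replaced cysteines. Bound protein was detected with anti-GST antibody, an HRP anti-mouse secondary and luminol, then imaged and quantified with Genespotter. The binding signal is the normalized, background-subtracted spot intensity averaged over replicates, in arbitrary units that are not the same from one domain to another.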

Binder	SPOT peptide array binding signal intensity
B1	13
B2	0.5
B4	4.62

The binders below were run against SpCyk3 in the same assay as above.
In short: as §1

Binder	SPOT peptide array binding signal intensity
B1	3
B2	1
B4	2

Each binder was assayed against SpHof1 in the same assay as above.
In short: as §1

Binder	SPOT peptide array binding signal intensity
B1	100
B2	117
B4	97.6

Each binder was assayed against SpHof1-2 in the same assay as above.
In short: as §1

Binder	SPOT peptide array binding signal intensity
B1	59.2
B2	3.25
B4	29.5

These binders were tested against SpHof1-3 in the same assay as above.
In short: as §1

Binder	SPOT peptide array binding signal intensity
B1	1590
B2	475
B4	256

The binders below were run against SpHse1 in the same assay as above.
In short: as §1

Binder	SPOT peptide array binding signal intensity
B1	2030
B2	722
B4	834

Each binder was assayed against SpLsb1 in the same assay as above.
In short: as §1

Binder	SPOT peptide array binding signal intensity
B1	10.5
B2	5
B4	7.88

The binders below were run against SpLsb4 in the same assay as above.
In short: as §1

Binder	SPOT peptide array binding signal intensity
B1	859
B2	756
B4	254

Each binder was assayed against SpMyo1 in the same assay as above.
In short: as §1

Binder	SPOT peptide array binding signal intensity
B1	24.8
B2	254
B4	5.25

The binders below were run against SpNbp2 in the same assay as above.
In short: as §1

Binder	SPOT peptide array binding signal intensity
B1	577
B2	82.5
B4	673

Each binder was assayed against SpPex13 in the same assay as above.
In short: as §1

Binder	SPOT peptide array binding signal intensity
B1	74
B2	5
B4	61.8

Each binder was assayed against SpRvs167 in the same assay as above.
In short: as §1

Binder	SPOT peptide array binding signal intensity
B1	32.2
B2	7.17
B4	23

These binders were tested against SpSla1-D1-D2 in the same assay as above.
In short: as §1

Binder	SPOT peptide array binding signal intensity
B1	8
B2	≤ 0
B4	9

The binders below were run against SpSla1-D3 in the same assay as above.
In short: as §1

Binder	SPOT peptide array binding signal intensity
B1	194
B2	1
B4	87

What follows are binders tested against AgAbp1 in the same assay as above.
In short: as §1

Binder	SPOT peptide array binding signal intensity
B2	117
B3	114
B4	116

These binders were tested against AgBbc1 in the same assay as above.
In short: as §1

Binder	SPOT peptide array binding signal intensity
B2	7.75
B3	69.8
B4	30.5

What follows are binders tested against AgBem1-D1 in the same assay as above.
In short: as §1

Binder	SPOT peptide array binding signal intensity
B2	244
B3	557
B4	62.5

Each binder was assayed against AgBzz1-D1 in the same assay as above.
In short: as §1

Binder	SPOT peptide array binding signal intensity
B2	148
B3	33
B4	152

The binders below were run against AgBzz1-D2 in the same assay as above.
In short: as §1

Binder	SPOT peptide array binding signal intensity
B2	77.5
B3	78.5
B4	91.5

The binders below were run against AgCyk3 in the same assay as above.
In short: as §1

Binder	SPOT peptide array binding signal intensity
B2	2.5
B3	3
B4	6.5

Each binder was assayed against AgFus1 in the same assay as above.
In short: as §1

Binder	SPOT peptide array binding signal intensity
B2	64
B3	248
B4	928

These binders were tested against AgHof1 in the same assay as above.
In short: as §1

Binder	SPOT peptide array binding signal intensity
B2	37.5
B3	67.5
B4	35

The binders below were run against AgHse1 in the same assay as above.
In short: as §1

Binder	SPOT peptide array binding signal intensity
B2	1020
B3	550
B4	936

These binders were tested against AgLsb1 in the same assay as above.
In short: as §1

Binder	SPOT peptide array binding signal intensity
B2	≤ 0
B3	15
B4	17.2

What follows are binders tested against AgLsb4 in the same assay as above.
In short: as §1

Binder	SPOT peptide array binding signal intensity
B2	56
B3	24
B4	138

These binders were tested against AgMyo5 in the same assay as above.
In short: as §1

Binder	SPOT peptide array binding signal intensity
B2	4.75
B3	16
B4	6

Each binder was assayed against AgNbp2 in the same assay as above.
In short: as §1

Binder	SPOT peptide array binding signal intensity
B2	247
B3	660
B4	424

These binders were tested against AgRvs167 in the same assay as above.
In short: as §1

Binder	SPOT peptide array binding signal intensity
B2	2.67
B3	4.17
B4	14.1

These binders were tested against AgSho1 in the same assay as above.
In short: as §1

Binder	SPOT peptide array binding signal intensity
B2	12
B3	115
B4	263

The binders below were run against AgSla1-D1-D2 in the same assay as above.
In short: as §1

Binder	SPOT peptide array binding signal intensity
B2	258
B3	54
B4	258

Each binder was assayed against AgSla1-D3 in the same assay as above.
In short: as §1

Binder	SPOT peptide array binding signal intensity
B2	2
B3	11
B4	15.8

Each binder was assayed against CaAbp1-D1 in the same assay as above.
In short: as §1

Binder	SPOT peptide array binding signal intensity
B2	1870
B3	266
B4	603

Each binder was assayed against CaAbp1-D2 in the same assay as above.
In short: as §1

Binder	SPOT peptide array binding signal intensity
B2	1400
B3	313
B4	652

These binders were tested against CaBbc1 in the same assay as above.
In short: as §1

Binder	SPOT peptide array binding signal intensity
B2	51
B3	384
B4	150

These binders were tested against CaBem1-D1 in the same assay as above.
In short: as §1

Binder	SPOT peptide array binding signal intensity
B2	13
B3	686
B4	81.5

Each binder was assayed against CaBzz1-D1 in the same assay as above.
In short: as §1

Binder	SPOT peptide array binding signal intensity
B2	157
B3	475
B4	184

What follows are binders tested against CaBzz1-D2 in the same assay as above.
In short: as §1

Binder	SPOT peptide array binding signal intensity
B2	162
B3	308
B4	108

What follows are binders tested against CaCyk3 in the same assay as above.
In short: as §1

Binder	SPOT peptide array binding signal intensity
B2	102
B3	25
B4	45.5

What follows are binders tested against CaFus1 in the same assay as above.
In short: as §1

Binder	SPOT peptide array binding signal intensity
B2	186
B3	602
B4	589

What follows are binders tested against CaHof1 in the same assay as above.
In short: as §1

Binder	SPOT peptide array binding signal intensity
B2	0.5
B3	0.5
B4	0.75

Each binder was assayed against CaHse1 in the same assay as above.
In short: as §1

Binder	SPOT peptide array binding signal intensity
B2	119
B3	225
B4	107

The binders below were run against CaLsb1 in the same assay as above.
In short: as §1

Binder	SPOT peptide array binding signal intensity
B2	≤ 0
B3	4
B4	0.75

Each binder was assayed against CaLsb4 in the same assay as above.
In short: as §1

Binder	SPOT peptide array binding signal intensity
B2	127
B3	412
B4	164

What follows are binders tested against CaMyo5 in the same assay as above.
In short: as §1

Binder	SPOT peptide array binding signal intensity
B2	≤ 0
B3	47.8
B4	8.25

These binders were tested against CaNbp2 in the same assay as above.
In short: as §1

Binder	SPOT peptide array binding signal intensity
B2	2240
B4	887

Each binder was assayed against CaRvs167 in the same assay as above.
In short: as §1

Binder	SPOT peptide array binding signal intensity
B2	1.67
B4	23.8

The binders below were run against CaRvs167-3 in the same assay as above.
In short: as §1

Binder	SPOT peptide array binding signal intensity
B2	34.2
B4	82.6

What follows are binders tested against CaSho1 in the same assay as above.
In short: as §1

Binder	SPOT peptide array binding signal intensity
B2	300
B4	898

What follows are binders tested against CaSla1-D1-D2 in the same assay as above.
In short: as §1

Binder	SPOT peptide array binding signal intensity
B2	48
B4	114

What follows are binders tested against CaSla1-D3 in the same assay as above.
In short: as §1

Binder	SPOT peptide array binding signal intensity
B2	0.5
B4	5.25

Each binder was assayed against ScAbp1 in the same assay as above.
In short: as §1

Binder	SPOT peptide array binding signal intensity
B2	179
B4	128

These binders were tested against ScBbc1 in the same assay as above.
In short: as §1

Binder	SPOT peptide array binding signal intensity
B2	6.25
B4	24.8

What follows are binders tested against ScBem1-D1 in the same assay as above.
In short: as §1

Binder	SPOT peptide array binding signal intensity
B2	16
B4	46.5

Each binder was assayed against ScBzz1-D1 in the same assay as above.
In short: as §1

Binder	SPOT peptide array binding signal intensity
B2	39.5
B4	58.5

What follows are binders tested against ScBzz1-D2 in the same assay as above.
In short: as §1

Binder	SPOT peptide array binding signal intensity
B2	4
B4	117

These binders were tested against ScCyk3 in the same assay as above.
In short: as §1

Binder	SPOT peptide array binding signal intensity
B2	113
B4	79.5

What follows are binders tested against ScFus1 in the same assay as above.
In short: as §1

Binder	SPOT peptide array binding signal intensity
B2	162
B4	706

Each binder was assayed against ScHof1 in the same assay as above.
In short: as §1

Binder	SPOT peptide array binding signal intensity
B2	1.25
B4	0.5

The binders below were run against ScHse1 in the same assay as above.
In short: as §1

Binder	SPOT peptide array binding signal intensity
B2	1280
B4	2260

These binders were tested against ScLsb1 in the same assay as above.
In short: as §1

Binder	SPOT peptide array binding signal intensity
B2	0.5
B4	22.5

The binders below were run against ScLsb2 in the same assay as above.
In short: as §1

Binder	SPOT peptide array binding signal intensity
B2	3.5
B4	8

The binders below were run against ScLsb3 in the same assay as above.
In short: as §1

Binder	SPOT peptide array binding signal intensity
B2	328
B4	558

What follows are binders tested against ScLsb4 in the same assay as above.
In short: as §1

Binder	SPOT peptide array binding signal intensity
B2	21.5
B4	29.5

The binders below were run against ScMyo3 in the same assay as above.
In short: as §1

Binder	SPOT peptide array binding signal intensity
B2	63.2
B4	6.25

Each binder was assayed against ScMyo5 in the same assay as above.
In short: as §1

Binder	SPOT peptide array binding signal intensity
B2	29.5
B4	3

Each binder was assayed against ScNbp2 in the same assay as above.
In short: as §1

Binder	SPOT peptide array binding signal intensity
B2	475
B4	548

The binders below were run against ScPex13 in the same assay as above.
In short: as §1

Binder	SPOT peptide array binding signal intensity
B2	2
B4	18.2

These binders were tested against ScRvs167 in the same assay as above.
In short: as §1

Binder	SPOT peptide array binding signal intensity
B2	23
B4	30.8

What follows are binders tested against ScSho1 in the same assay as above.
In short: as §1

Binder	SPOT peptide array binding signal intensity
B2	408
B4	1070

Each binder was assayed against ScSla1-D1-D2 in the same assay as above.
In short: as §1

Binder	SPOT peptide array binding signal intensity
B2	164
B4	309

The binders below were run against ScSla1-D3 in the same assay as above.
In short: as §1

Binder	SPOT peptide array binding signal intensity
B2	12.5
B4	29.9

What follows are binders tested against SpAbp1-D1 in the same assay as above.
In short: as §1

Binder	SPOT peptide array binding signal intensity
B2	498
B4	252

Each binder was assayed against SpBbc1 in the same assay as above.
In short: as §1

Binder	SPOT peptide array binding signal intensity
B2	1.5
B4	23.2

These binders were tested against SpBzz1-D1 in the same assay as above.
In short: as §1

Binder	SPOT peptide array binding signal intensity
B2	382
B4	125
